About 79,000 compounds went through this panel and 15% of them were active in at least one assay; those are over-represented in the sample as a whole. Unmarked numbers belong to inactive results. Calls of active or inactive are those of the source. Rule as the data show it: active = growth inhibition above about 70%; inactive = the rest.
Test: NCI Yeast Anticancer Drug Screen. Data for the sgs1 strain (AID 173);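 also: 0% = growth of vehicle-only control cultures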
Conditions: S. cerevisiae sgs1 mutant, stronger effect = higher value
Procedure: Growth inhibition of yeast strains with defined genetic alterations is measured as a screen for potential anti-cancer activity. Selected strains with alterations in DNA damage repair or cell cycle control were exposed to compounds and growth inhibition was measured relative to vehicle treated controls. The strain used in this assay is sgs1

Structure (SMILES) | growth inhibition (at 1.2 µM) [%] | growth inhibition (at 3.7 µM) | growth inhibition (at 11.0 µM) | growth inhibition (at 33.0 µM) | growth inhibition (at 100.0 µM)
O=C(c1ccccc1)[C@H]1Nc2ccc(Cl)cc2[C@H]2OCCC[C@@H]12 | 7 | 11% | 18% | 57% | 94% (active)
CCOC(=O)CC1(C)/C(=N\Nc2ccc([N+](=O)[O-])cc2[N+](=O)[O-])CCC2C1CCC1(C)C(C(C)CCCC(C)C)CCC21 (stereo not given) | -1 | -3% | -2% | -1% | -2%
O=C(CN(c1ccccc1)c1ccccc1)n1nnc2ccccc21 | 19 | 16% | 14% | 32% | 90% (active)
O=C1C(=O)c2cccc([N+](=O)[O-])c2-c2ccccc21 | 16 | 11% | 35% | 99% (active) | 96% (active)
Cc1ccc([N+](=O)[O-])c2c(NCCC[N+](C)(C)[O-])c3ccccc3nc12 | -7 | 6% | 31% | 66% | 81% (active)
COC(=O)C(Cl)(Cl)N=Nc1c(Cl)cc(Cl)c(C)c1Cl | 10 | 88% (active) | 87% (active) | 99% (active) | 100% (active)
O=C1CSC(c2ccccc2)N1c1ccc(-c2ccc(-n3c(-c4ccccc4)nc4ccccc4c3=O)cc2)cc1 (stereo not given) | 1 | 1% | 6% | 23% | 46%
CC(C)(C)c1ccc2c(c1)C(=O)c1ccccc1C2=O | -13 | -7% | 0% | 5% | 17%
